MCF10A rerep: inducers of DNA re-replication in MCF 10A breast cells; MCF 10A DNA re-replication, Hoechst nuclear intensity, 48 h; Potency, µM (series often up to 46.1 µM), for inactives: at the highest dose activity, positive = re-replication, usual class: activators; 2.9% of 350,000 active; AID 624296; further: % of control where 0% means no effect; nearly all actives have a fitted effect of over 50% in size
HT1080NT lethal: kills 2HG-producing HT-1080-NT fibrosarcoma cells. HT-1080-NT fibrosarcoma viability, CellTiter-Glo ATP luminescence, 48 h. Potency, µM (highest dose often 46.1 µM), for the others: top-dose activity, negative = less viability, hits mostly cytotoxic. 1.6% of 360,000 active. AID 686970;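 further: NT is the 2HG producing partner of a matched IDH1 knockdown line; 0% = DMSO-treated cells and -100% = media-only wells without cells; nearly all actives have a fitted effect of over 55% in size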
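HT-1080-NT fibrosarcoma cells (2HG-overproducing), 750 cells/well in RPMI with 5% FBS, dosed after 2 h and incubated 48 h at 37C. CellTiter-Glo luminescence normalized to DMSO and no-cell wells; concentration-response curves fitted and classed.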
SW480 rereplic: induces DNA re-replication in SW480 colon adenocarcinoma cells | SW480 DNA re-replication, Hoechst DNA content imaging, 48 h | Potency, µM (top dose mostly 46.1 µM), without a hit: top-dose re-replication activation, usual class: activators | 1.8% of 340,000 active | AID 624297; further: % of control where 0% means no effect; nearly all actives have a fitted effect of over 55% in size
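Quantitative HTS format with DMSO vehicle controls; 48 hr drug incubation at 37 C, then 40 min Hoechst staining and scanning imager measurement at 405 nm excitation.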
KB-V1 cytotox: kills drug-selected multidrug resistant KB-V1 cells; KB-V1 MDR cells viability, CellTiter-Glo, 72 h; Potency, µM (highest dose often 46.1 µM), usual class: cytotoxic; 3.4% of 400,000 active; further: on the % scale 0 is the no-effect control and ±100 the full control effect; nearly all actives have a fitted effect of over 60% in size
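qHTS viability screen in drug-selected KB-V1 MDR cells: 72 h compound treatment at 37 degrees C, ATP luminescence end point.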
KB-3-1 tox: kills parental KB-3-1 adenocarcinoma cells; KB-3-1 viability, CellTiter-Glo ATP luminescence, 72 h; Potency, µM (doses to about 46.1 µM), most hits filed as cytotoxic; 1.4% of 400,000 active; further: on the % scale 0 is the no-effect control and ±100 the full control effect; nearly all actives have a fitted effect of over 60% in size
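Luminescent ATP read-out (CellTiter-Glo) measures survival of drug-naive KB-3-1 cells after 72 h compound exposure at 37 °C. Titration series was screened from lowest to highest concentration, with DMSO vehicle plates as background controls.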
HT1080 IDH1KD tx: toxicity to HT-1080 IDH1 knockdown cells (counter line); Potency, µM (highest dose often 46.1 µM), inactives show at the highest dose activity, negative = toxicity, hits mostly cytotoxic; HT-1080 IDH1 knockdown viability, ATP luminescence, 48 h; 2% of 360,000 active;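 further: 0% = DMSO wells and -100% = cell-free medium wells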
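HT-1080-IDH1KD cells (IDH1 knocked down), 750/well in RPMI with 5% FBS, treated with compound 48 h at 37 degrees C. Viability by CellTiter-Glo luminescence, normalised to DMSO and no-cell wells; concentration-response curves classed.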
An asterisk follows results filed as active; i = inactive; ? = inconclusive; · = no result given; [ ] = another dose, or the depositor's remark. Shown are actives, neighbours in structure and some others; about 7.9% of the full set was active somewhere. The call rests on the fitted dose curve; in most records, active means well fitted curve in the direction sought with a large enough effect; inconclusive means small, poorly fitted or top-dose-only effect, or another doubt; inactive means no such curve, though single readings can be large; an effect the other way counts as inactive or inconclusive. Potency means the concentration at half of the fitted maximal effect.

SMILES | MCF10A rerep | HT1080NT lethal | SW480 rereplic | KB-V1 cytotox | KB-3-1 tox | HT1080 IDH1KD tx
Fc1ccc2[nH]c3c(N4CCN(c5ccccc5)CC4)ncnc3c2c1 | ? | ? | 19% | 16µM* | i | 21µM*
COC(=O)c1ccccc1NC(=O)CSc1nc2ccccc2c(=O)[nH]1 | 4% | -5% | -9% | i | i | -18%
COc1ccc(CNC(=O)C2Cc3c(-c4ccccc4Oc4ccccc4)ccnc3O2)cc1OC (configuration not stated) | · | ? | · | 15µM* | ? | -20%
CCOc1ccc(NC(=NCc2ccc3c(c2)OCO3)SC2CC(=O)N(c3ccc(OCC)cc3)C2=O)cc1 (configuration not stated) | 21µM* | ? | 16% | ? | i | ?
COc1ccccc1N(CC(=O)Nc1cccnc1)S(=O)(=O)c1ccccc1 | ? | 0% | 10% | ? | i | 17%
Cc1[nH]n(-c2ccc(Br)cc2)c(=O)c1C=Nc1ccc(S(=O)(=O)Nc2nccs2)cc1 | -1% | -28% | -6% | ? | i | -20%
O=C(Nc1ccc(Cl)cc1)C1CCC(=O)N1Cc1ccccc1Cl (configuration not stated) | 13% | 0% | -5% | ? | i | 1%[9.24 µM]
CCN1CCC(CNCc2cn(-c3ccc(OC)cc3)nc2-c2ccccc2Cl)C1 (configuration not stated) | ? | 16µM* | ? | i | ? | ?
O=c1c2ccccc2oc2cc(C#CC3(O)CCCCC3)ccc12 | 21µM* | 31% | 3% | i | i | -1%
COc1ccc(/C=N/NC(=O)c2cc(-c3ccc4c(c3)OCO4)n[nH]2)cc1OC | -4% | -4% | 12% | i | i | -2%
CC(=O)c1cccc(NC(=S)NC(=O)c2ccc(C)cc2Cl)c1 | 2% | 4% | -17% | i | i | 7%
CC1CCc2cc(F)ccc2N1C(=O)CSc1nnc2c(n1)[nH]c1ccc(F)cc12 (configuration not stated) | 17% | -29% | -3% | 21µM* | i | -29%
CC(=O)Nc1cccc(C(=O)/C=C/c2ccc(N(C)C)cc2)c1 | ? | 3% | ? | ? | i | 1%
CCN(Cc1nc2ccccc2c(=O)[nH]1)Cc1nc2cc(OC)c(OC)cc2c(=O)[nH]1 | 0% | -2% | 7% | i | i | 2%
Cc1cccc(-c2nnc(SCC#N)n2Cc2ccccc2)c1 | 10% | -8% | -22% | i | i | -7%
O=C(CC(C(=O)N1CCc2ccccc21)n1ccnc1)N1CCc2ccccc2C1 (configuration not stated) | 15% | -1% | 1% | 8.2µM* | i | ?
CSc1nsc(/C=C/Nc2ccc(C(=O)O)cc2)c1C#N | 5.2µM* | -1% | ? | i | i | 1%
CCc1cc2cc3c(cc2nc1SCC(=O)Nc1nnc(C)s1)OCCO3 | 3.3µM* | 3% | 16µM* | ? | i | 0%
Cc1sc(NC(=O)c2ccco2)c(CN2CCC(C)CC2)c1C | ? | -7% | 2%[9.22 µM] | i | ? | -7%
CCCn1c(N)c(Sc2ccc([N+](=O)[O-])cc2)c(=O)n(CCC)c1=O | -3% | -5% | -10% | i | i | -4%
CC(C)(C)c1ccc(OCc2ccc(C(=O)N/N=C/c3ccc(O)c(O)c3)cc2)cc1 | ? | 26µM* | 2% | ? | ? | ?
CC1Oc2ccccc2N(CC(=O)NCCc2ccccc2)C1=O (configuration not stated) | -5% | 0% | -5% | 16µM* | i | -2%
CC(=O)Nc1cc(-c2ccc(C(=O)NC3CC3)cc2)cn2c(-c3cccc(C(C)=O)c3)cnc12 | · | 15µM* | · | i | i | ?
